From PubChem BioAssay AID602179 (National Center for Advancing Translational Sciences (NCATS), 2012) come the findings set out here.

SMILES strings stand for the structures. Screen size: about 390,000 compounds; about 360 (0.092%) were called active. Only a selection was taken, and actives are over-represented in it overall. A number with no mark means an inactive call. Calls come from the whole dose curve; as a rule, active = well fitted inhibition curve with a large enough effect; inconclusive = small, poorly fitted or top-dose-only effect; inactive = no such curve, though single readings can be large or run the other way.
Potency is the fitted concentration of half-maximal effect.

Sequence of Isocitrate dehydrogenase [NADP] cytoplasmic (Homo sapiens) (O75874 whole entry R132H, stated change not applied, canonical isoform): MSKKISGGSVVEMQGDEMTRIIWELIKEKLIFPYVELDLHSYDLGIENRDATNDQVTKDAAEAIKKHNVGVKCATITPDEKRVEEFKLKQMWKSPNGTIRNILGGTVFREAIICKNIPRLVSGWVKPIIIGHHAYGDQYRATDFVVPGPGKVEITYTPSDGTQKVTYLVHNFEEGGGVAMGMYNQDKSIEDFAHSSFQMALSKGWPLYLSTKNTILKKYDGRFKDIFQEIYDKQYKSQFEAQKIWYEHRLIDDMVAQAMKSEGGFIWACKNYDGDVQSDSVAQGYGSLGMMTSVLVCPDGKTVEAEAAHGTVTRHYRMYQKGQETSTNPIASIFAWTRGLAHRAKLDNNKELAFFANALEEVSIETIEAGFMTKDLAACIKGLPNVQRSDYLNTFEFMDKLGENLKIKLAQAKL

This test addresses Isocitrate dehydrogenase [NADP] cytoplasmic (Homo sapiens) (UniProt O75874). Nature of the test: qHTS for Inhibitors of mutant isocitrate dehydrogenase 1 (IDH1): qHTS. Note: nearly all actives have a fitted effect of over 65% in size. Conditions: IDH1-R132H enzyme, NADPH consumption, diaphorase/resazurin fluorescence; series mostly up to 76.6 µM; activity change, negative = inhibition: at the top concentration. From the text:
Unbiased genomic sequencing for 22 glioma genomes found recurrent mutation of isocitrate dehydrogenase 1 (IDH1) on chromosome 2q33-a gene encoding the cytosolic isoform of IIDH1associated with the tricarboxylic acid cycle (TCA) that catalyzes the oxidative decarboxylation of isocitrate, yielding alpha-ketoglutarate and CO2 via NADP+ to NADPH conversion. Subsequent studies confirmed the recurrent IDH mutations in up to 70% of secondary gliomas and in 10% of AML cases. […] This in effect defines IDH1 as an oncogene, and provides an extraordinary opportunity to discover chemical probes against mutant IDH1 that may translate into much needed new therapies for glioma and AML patients. […] NIH Chemical Genomics Center [NCGC] NIH Molecular Libraries Probe Centers Network [MLPCN] MLPCN Grant: DA032129 Assay Submitter (PI): Lenny Dang, Agios Pharmaceuticals
IDH1-R132H (0.5 ug/mL) was dispensed into black, solid-bottom 1536-well plates at 3 uL/well in 20 mM Tris-HCl (pH 7.5), 150 mM NaCl, 10 mM MgCl2, 4 mM beta-ME, and 0.05% protease-free BSA. Then, 23 nL of compounds or DMSO were delivered to each well using a pin tool. A pre-read was run on the Viewlux to identify fluorescent compounds (540 nm excitation filter, 598 nm emission filter, bodipy mirror and 2 second exposure). After 30 minutes of incubation with compound, 3 uL of substrate mix were dispensed (0.016 mM NADPH, 2 mM alpha-KG, 20 mM Tris-HCl (pH 7.5), 150 mM NaCl, 10 mM MgCl2, and 0.05% protease-free BSA). Plates were spun for 1 min at 1000xg and incubated at room temperature for 80 min. Then 1.5 uL of each detection reagent component for the coupling system were added (0.12 mg/mL diaphorase and 0.072 mM resazurin, each in 20 mM Tris-HCl (pH 7.5), 150 mM NaCl, 10 mM MgCl2, and 0.05% protease-free BSA ) The protein, substrate and two detection components were maintained at 4 °C throughout the screen. Additionally, the substrate and resazurin reagents were protected from light. The plates were measured on an Envision plate reader for fluorescence signal using a 540 nm excitation filter and 590 nm emission filter with 10 flashes. 1x and 0x (no-enzyme) IDH1-R132H enzyme control were used to normalize %Activity of identified inhibitors; 0x enzyme values corresponded to 100% Activity (full inhibition), while 1x IDH1-R132H enzyme values were used to normalize 0%Activity (no inhibition). Concentration-response curves were fitted to the signals arising from the resulting fluorescence. The concentration-effect curves were then classified based on curve quality (r2), response magnitude and degree of measured activity, and compounds were subsequently categorized based on their curve class. […] Keywords: isocitrate dehydrogenase, IDH1, IDH1-R132H, MLSMR, MLPCN, NIH Roadmap, qHTS, NCGC
Consider `CC(C)(C)c1ccc(S(=O)(=O)Nc2ccc(O)c(Sc3nc4ccccc4s3)c2)cc1`, for which the Potency is 39.8 µM (active).

Turning to `CCOCCc1c(O)[nH]c(=S)[nH]c1=O`, the “activity change, negative = inhibition” value was 0%. Same read-out and setting: for `Cn1c(O)c(C=NCCN2CCNCC2)c(=O)n(C)c1=O` the value was 3.83%. On the same count and under the same terms, for `O=C(Nc1ccc(Cl)cc1C(=O)c1ccccc1)c1cc(Cl)cc(Cl)c1` the value was -0.857%. `CC(C)Oc1ccc(NC(=O)c2cc3ccccc3o2)cc1`: the “activity change, negative = inhibition” value is 44.4%.
